# Measurements reported in PubChem BioAssay (NCATS).
# Inconclusive results are not listed. Unmarked numbers belong to inactive results. The call rests on the fitted dose curve; in most records, active means well fitted inhibition curve with a large enough effect; inconclusive means small, poorly fitted or top-dose-only effect; inactive means flat fitted curve, though single readings scatter.
# Target: Calcium and integrin-binding protein 1 (Homo sapiens) (UniProt Q99828)
# Experiment: Primary qHTS for Identification of Calcium Integrin Binding Protein 1 (CIB1) Competitor (AID 1508620); further: top concentration of the series differs between compounds
# Conditions: CIB1-GST / FITC-alphaIIb peptide fluorescence polarization; series mostly up to 114 µM; activity change, negative = inhibition: at the top concentration
# Summary of the method: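 Fluorescence polarization competition: GST-tagged CIB1 (1 uM final) preincubated with compound 15 min at room temperature, then FITC-labelled alphaIIb peptide (100 nM final) added. After 15 min at room temperature, polarization read at Ex 480/Em 540.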
# On the % scale 0 is the no-effect control and ±100 the full control effect.
# Sequence of Calcium and integrin-binding protein 1 (Homo sapiens) (Q99828 whole entry, looked up): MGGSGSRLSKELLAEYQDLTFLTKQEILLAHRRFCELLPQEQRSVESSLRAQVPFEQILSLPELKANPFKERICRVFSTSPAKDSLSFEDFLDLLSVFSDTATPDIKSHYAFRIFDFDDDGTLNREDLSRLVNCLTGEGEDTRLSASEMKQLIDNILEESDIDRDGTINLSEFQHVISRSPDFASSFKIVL
row,Structure (SMILES),"activity change, negative = inhibition"
1,O=S1(=O)N=C(Oc2cccc(Br)c2)c2ccccc21,-3%
2,O=S(=O)(NC1CCC(NS(=O)(=O)c2c(F)cccc2F)CC1)c1ccc2c(c1)OCCO2 (stereo not given),1.37%
3,NC(=O)C1CCN(c2nc(-c3ccc4c(c3)OCCO4)cs2)CC1,1.22%
4,Fc1cc(Nc2nc(-c3ccncc3)nc3ccccc23)ccc1-c1cn[nH]c1,3.07%
5,c1cncc(-c2ccc3ncnc(NCc4ccc5c(c4)OCO5)c3c2)c1,-9.15%
6,COc1ccc(C2NC(=O)c3ccccc3N2)cc1COc1c(C)cc(NC(C)=O)cc1C (stereo not given),2.15%
7,Clc1ccc(CN(CCCNc2ncnc(NCCCc3cnc[nH]3)n2)c2ccc(Br)cn2)cc1Cl,2.63%
8,CC(=O)N1CCN(c2ccc(NS(=O)(=O)c3ccc4c(c3)CC(=O)N4)cc2)CC1,-18% [at 228 µM]
9,O=C1Nc2ccccc2/C1=C\c1ccc(O)cc1,-11.2%
10,COc1cccc(NC(=S)N2CCN(c3cccc(C(F)(F)F)n3)CC2)n1,3.17%
11,O=C(c1ccc2c(c1)ncn2-c1cccc(Cl)c1)N1CCCCC1,5.27%
12,Cc1c(C(=O)N(C)CC2CCCO2)[nH]c2c1C(=O)CC(c1ccco1)C2 (stereo not given),-14%
13,Cc1cnc(-c2ccccc2C(C)C)nc1NCc1ccc(C#N)cc1,-3.47%
14,O=C1c2ccccc2C(=O)c2cc(S(=O)(=O)Nc3cccc4cccnc34)ccc21,-16.6%
15,O=C(Cc1ccccc1)Nc1sc2c(c1C(=O)Nc1ccc(Cl)cc1)CCOC2,5.34%
16,Oc1ccc(COCc2ccccc2)c2cccnc12,-5.27%
17,COc1ccc(-c2ccc3ncnc(NCc4cccs4)c3c2)cc1,-0.374%
18,COc1nccc(-c2nc(Nc3ccc(F)c(F)c3)c3ccccc3n2)c1OC,3.27%
19,CS(=O)(=O)c1ccc(C(=O)OCC(=O)N2CCN(C3CCCCC3)CC2)cc1[N+](=O)[O-],-19.2%
20,c1ccc(CNCc2nnc(-c3cc4ccccc4[nH]3)s2)cc1,3.19%

row,Structure (SMILES),"activity change, negative = inhibition"
1,N#Cc1nc(NCCCO)nc(Nc2ccccc2)n1,0.426%
2,Cn1nnnc1Sc1ncnc2scc(-c3cccc(C(F)(F)F)c3)c12,-3.32%
3,COc1ccc(C2Nc3ccc(Cl)cc3C(=O)N2Cc2ccccc2)cc1COc1ccc(NC(C)=O)cc1 (stereo not given),9.1%
4,Cc1ccccc1C(=O)N1CCc2cc(-c3ccnc(NC(=O)Cc4ccccc4)n3)ccc21,4.64%
5,CCNC(=O)c1ccc(-c2ccc3ncnc(NCc4ccc(C)o4)c3c2)o1,-6.77%
6,CC(C)c1ccccc1-c1ncc(F)c(NCc2ccc(-n3ccnn3)cc2)n1,5.11%
7,Cc1cc(C)nc(NC(=S)N2CCN(c3cccc4[nH]ccc34)CC2)c1,-7.09%
8,Cc1ccccc1-c1nnc(NC(=O)Nc2ccc3ccccc3c2)s1,8.35%
9,O=C1CCCC2=C1C(c1[nH]ncc1Cl)N=C(Nc1nc3ccccc3s1)N2 (stereo not given),0.541%
10,Cc1ccsc1CN(C)c1ncnc2ccc(-c3oc(-c4ccccc4)nc3C)cc12,0.991%
11,Cc1c(C(=O)OCC2CCCO2)[nH]c2c1C(=O)CCC2 (stereo not given),-11.3%
12,Cn1c2cc(B(O)O)sc2c2cnn(Cc3c(F)cccc3F)c(=O)c21,-11.8%
13,COc1cc(NS(=O)(=O)c2ccc(C)cc2)c2ncccc2c1,-2.95%
14,COC(=O)c1cncc(NC(=O)c2cccs2)c1,-3.94%
15,CC(C)(C)[C@H](NC(=O)c1ccc(N)c(Cl)c1)C(=O)N1CCC[C@H]1C(=O)N[C@H](C#N)Cc1nn[nH]n1,-9%
16,Cc1ccnc(NC(=S)N2CCN(c3cccc([N+](=O)[O-])c3)CC2)c1,-15.1%
17,O=C(Nc1nnc(-c2ccco2)o1)c1ccncc1,-0.166%
18,O=S(=O)(c1ccc2c(c1)OCCO2)N1CCN(S(=O)(=O)c2cc(F)c(Br)cc2F)CC1,1.56%
19,O=S1(=O)N=C(Sc2ccc3c(c2)OCCO3)c2ccccc21,-6.66%
20,O=C(O)c1ccc(O)c2ncc(N3CCCN(CCc4ccncc4)CC3)cc12,-7.26%
